Reference: PubChem BioAssay (NCI)
Values joined by “and” are separate entries in the source; they are usually repeats but may differ in a detail not shown here. Equal entries are not always repeated. The panel holds about 83,000 compounds, 20% with a hit somewhere; the sample as a whole holds those more often.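 Negative percent growth values reflect cell death: -40 means 40% of the cells present at the start died, and -100 means all died.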 Active and inactive are the calls of the source. The calls were made as follows: active = growth percent below 10; inactive = the rest.

Test system: HL-60(TB) leukemia
Assay: NCI-60 one-dose screen, 48 h (100 = growth as untreated, 0 = no growth, -100 = all killed)
Details: 10 µM unless noted

SMILES | growth
CC(=O)Oc1c(C)c(C)c2c(c1C)CCC(C)(CC(=O)OCCCCCCCCCCC[P+](c1ccccc1)(c1ccccc1)c1ccccc1)O2 (stereo not given) | -34.8% (active)
O=C(c1ccccc1)c1cc2ccccc2oc1=O | 64.6% (inactive)
C[C@]12CC[C@@H]3c4ccc(O)c([N+](=O)[O-])c4CC[C@H]3[C@@H]1CCC2=O | 93.7% (inactive)
O=C(Nc1ccc(Oc2ccc(NC(=O)Nc3ccc([N+](=O)[O-])cc3)cc2)cc1)Nc1ccc([N+](=O)[O-])cc1 | -32.6% (active)
CCOC(C)(c1ccc(Cl)cc1)C1CCNCC1 (stereo not given) | 86.1% (inactive)
COc1ccc(CCNC(=S)NN)cc1OC | 92.1% (inactive)
O=[N+]([O-])c1ccc(/C=N\NC(=S)Nc2ccc(F)cc2)cc1 | 114% (inactive) and 82.5% (inactive)
O=C(N/N=C/c1cccc(O)c1)c1ccc(C(F)(F)F)nc1Nc1cccc(C(F)(F)F)c1 | -30.4% (active)
Cc1nc(N)sc1-c1ccnc(Nc2ccc(N3CCOCC3)cc2)n1 | 43.9% (inactive)
COc1cccc(-c2nnc(COc3ccc(-c4nc5ccc(C)cc5[nH]4)cc3OC)o2)c1 | -56.2% (active)
CCOC(=O)C1=CN(C)C=C(C(=O)OCC)C1c1cc(Br)c(OCC)c(OC)c1 | 66.7% (inactive)
O=C(NCCCl)c1cc(Cl)cc(Cl)c1 | 95.5% (inactive)
COc1ccc(C(O)c2cc3c(N)c(C(=O)Nc4ccccc4)sc3nc2C)cc1 (stereo not given) | -68.5% (active)
Cc1ccc(-c2nc3nc(-c4ccc(F)cc4)nc(N4CCNCC4)c3o2)cc1 | -69.1% (active)
CCCCC(N)(C(=O)O)C1CCCC1 (stereo not given) | 132% (inactive)
CC(C)C1C2=C(NCCN1C(=O)Cc1ccccc1)C(C)(C)N(Cc1ccccc1)C2=O (stereo not given) | 100% (inactive)
CN1CCN(Cc2ccc(NC(=O)c3[nH]ncc3Nc3ncnc4[nH]ccc34)cc2)CC1 | -31.4% (active)
O=c1c2sc3ncccc3c2nnn1-c1ccccc1 | 106% (inactive)
NC1CCC(C(=O)O)CC1 (stereo not given) | 113% (inactive) and 110% (inactive)
N#C/C(=C\c1ccc(Br)cc1)n1nnc2cccc(F)c21 | -9.67% (active)

SMILES | growth
ON1CCCC1 | 82.3% (inactive)
O=C1Nc2c(c(=O)n(-c3ccccc3)c3ccccc23)C(c2ccc(Cl)cc2)N1 (stereo not given) | 108% (inactive)
O=C(OCCBr)c1ccc(Cl)c([N+](=O)[O-])c1 | 81.7% (inactive)
Nc1nc(=S)c2[nH]cnc2[nH]1 | 13.9% (inactive) and -13.4% (active)
COc1ccc(C2C=C(c3ccc(Cl)c(Cl)c3)N=C3SC(C)=CN32)cc1OC (stereo not given) | 63.3% (inactive)
COC(=O)c1ccc2[nH]c(O)c(C(=Nc3ccc(N(C)C(=O)CN4CCN(C)CC4)cc3)c3ccc4c(c3)OCO4)c2c1 | -34.9% (active)
O=C(N/N=C/c1cccnc1)c1ccccc1Nc1cccc(C(F)(F)F)c1 | 64.8% (inactive)
COc1ccc(-c2cc(-c3cc4ccccc4oc3=O)n(-c3ccccc3)n2)cc1 | 91.6% (inactive)
O=C(Nc1ccc(C(=O)O)c(O)c1)c1ccccc1 | 99% (inactive) and 105% (inactive)
Cc1ccc2c(c1)sc(-c1ccc(N(C)C)cc1)[n+]2C | -45.4% (active)
C=C1C(=O)O[C@H]2[C@H]1CC/C(COC(=O)NCc1ccc(OC)cc1)=C\CC[C@@]1(C)O[C@@H]21 | 11.1% (inactive)
O=C(CCl)N1CCCc2ccccc21 | 93.3% (inactive)
CCn1cnc(C[C@H](NC(=O)[C@@H](NC(=O)Nc2cc(C(F)(F)F)cc(C(F)(F)F)c2)C(C)(C)C)C(=O)OC)c1 | -71.5% [100 µM] (active)
CCN(C)CCCOc1ccc(/C(=C(\C)Cc2cccc(OC)c2)c2ccc(OC(C)=O)cc2)cc1 | 100% (inactive)
COc1cnc2c(c1)C(=O)c1c-2n(CCCN2CCNCC2)c(=O)c2cc(F)ccc12 | -25% (active)
O=C(Nc1ccccc1Cl)Oc1ccc(-c2ccccc2)cc1 | 97.4% (inactive)
O=C(O)C1C2CCC1C(O)C2 (stereo not given) | 94.6% (inactive) and 96% (inactive)
Cc1ccc(NCCN2CCCCC2)c2c(=O)c3ccccc3sc12 | 1.52% (active)
COc1ccc(-n2c(C)nc3c(c(C)nn3-c3ccccc3)c2=O)cc1 | -18.3% (active)
O=S(=O)(Nc1ccc(Cl)cc1)c1ccc(-c2cnc(C3CC3)o2)cc1 | -36.7% (active)
